# From PubChem BioAssay
# Values without a mark were called inactive. Where a call stands in place of a potency, no number is given. For some of these results: Potency and affinity values are given separately. Active and inactive are the calls of the source. Unless noted, no rule for the calls is given here.
# How the values were obtained:
# [1] = antimalarial activity against Dd2 strain (AID 2302;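 active = growth inhibition above 50% at the single 2 µM test dose, taken to imply half-maximal potency below 2 µM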); settings: P. falciparum Dd2 in RBCs, LDH growth readout, 72 h; at 2 µM; active compounds read high
# [2] = HepG2 cytotoxicity, primary screen, cytotoxicity control for P. falciparum antimalarial project, cell-based, ATP luminescence (AID 2303;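 active = inhibition above 50%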); settings: HepG2 viability, 24-48 h, at 10 µM, active compounds read high
# [3] = biological target: L-lactate dehydrogenase (Plasmodium falciparum (isolate CDC / Honduras)) (UniProt Q27743); test: PfLDH activity inhibition – cell lysate, 3D7 strain, counter-screen for P. falciparum growth inhibition project (AID 2304); settings: P. falciparum 3D7 crude extract, LDH APAD/NBT absorbance; at 2 µM; active compounds read high
# [4] = inhibition of 3D7 malaria parasite growth – strain 3D7 (AID 2306); settings: P. falciparum 3D7 erythrocytic growth, LDH absorbance, 72 h; at 2 µM; active compounds read high
# [5] = biological target: Calcium-dependent protein kinase 1 (Plasmodium falciparum (isolate 3D7)) (UniProt P62344); test: PfCDPK1 kinase inhibitors, biochemical, TCAMS library (AID 1159585; cut-off not given, nearly all actives have IC50 up to about 0.98 µM;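 also: inhibitors leave more ATP so luminescence rises with inhibition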); settings: recombinant PfCDPK1, Kinase-Glo ATP depletion luminescence
# [6] = biological target: Plasmodium falciparum protein kinase 6 (PK6, PF3D7_1337100) (UniProt Q8IDW1); test: PfPK6 kinase inhibitors, biochemical, TCAMS library (AID 1159586); settings: recombinant PfPK6, Kinase-Glo ATP depletion luminescence
# [7] = biological target: Protein kinase 7 (PK7), Plasmodium falciparum 3D7 (PF3D7_0213400) (UniProt Q7YTF7); test: inhibition of Plasmodium PK7 catalytic activity – biochemical, TCAMS antimalarial set, Kinase-Glo luminescence (AID 1159587); settings: recombinant PfPK7, Kinase-Glo ATP depletion luminescence
# [8] = biological target: Calcium-dependent protein kinase 4 (Plasmodium falciparum (isolate 3D7)) (UniProt Q8IBS5); test: PfCDPK4 kinase inhibitors, biochemical, TCAMS library (AID 1159588; cut-off not given, nearly all actives have IC50 up to about 0.91 µM); settings: recombinant PfCDPK4, Kinase-Glo ATP depletion luminescence
# Chain of Calcium-dependent protein kinase 4 (Plasmodium falciparum (isolate 3D7)) (Q8IBS5 whole entry, looked up): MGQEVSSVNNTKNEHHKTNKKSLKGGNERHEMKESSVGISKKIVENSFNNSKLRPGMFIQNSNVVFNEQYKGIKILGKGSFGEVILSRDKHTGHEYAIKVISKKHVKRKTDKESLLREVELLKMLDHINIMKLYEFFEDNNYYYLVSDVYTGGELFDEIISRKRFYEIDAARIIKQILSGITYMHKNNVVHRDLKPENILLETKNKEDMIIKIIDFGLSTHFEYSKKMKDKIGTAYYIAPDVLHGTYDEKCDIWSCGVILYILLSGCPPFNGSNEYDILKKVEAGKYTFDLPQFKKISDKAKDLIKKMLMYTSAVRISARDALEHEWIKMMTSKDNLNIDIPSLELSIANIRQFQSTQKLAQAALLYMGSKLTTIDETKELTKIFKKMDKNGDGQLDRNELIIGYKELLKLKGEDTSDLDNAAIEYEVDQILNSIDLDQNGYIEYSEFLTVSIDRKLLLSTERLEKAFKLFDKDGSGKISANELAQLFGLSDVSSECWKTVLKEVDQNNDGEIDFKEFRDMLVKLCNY
# Chain of Protein kinase 7 (PK7), Plasmodium falciparum 3D7 (PF3D7_0213400) (Q7YTF7 1-343): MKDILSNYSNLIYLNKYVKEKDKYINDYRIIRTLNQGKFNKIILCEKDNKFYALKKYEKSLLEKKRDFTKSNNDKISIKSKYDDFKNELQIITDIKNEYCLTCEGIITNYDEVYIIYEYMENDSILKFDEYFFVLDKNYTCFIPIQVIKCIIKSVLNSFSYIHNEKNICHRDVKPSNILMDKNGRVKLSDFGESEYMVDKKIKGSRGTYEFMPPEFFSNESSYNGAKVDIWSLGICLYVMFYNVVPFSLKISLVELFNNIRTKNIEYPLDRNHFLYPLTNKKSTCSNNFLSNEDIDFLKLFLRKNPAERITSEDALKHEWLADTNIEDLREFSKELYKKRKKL
# Chain of Calcium-dependent protein kinase 1 (Plasmodium falciparum (isolate 3D7)) (P62344 whole entry, looked up): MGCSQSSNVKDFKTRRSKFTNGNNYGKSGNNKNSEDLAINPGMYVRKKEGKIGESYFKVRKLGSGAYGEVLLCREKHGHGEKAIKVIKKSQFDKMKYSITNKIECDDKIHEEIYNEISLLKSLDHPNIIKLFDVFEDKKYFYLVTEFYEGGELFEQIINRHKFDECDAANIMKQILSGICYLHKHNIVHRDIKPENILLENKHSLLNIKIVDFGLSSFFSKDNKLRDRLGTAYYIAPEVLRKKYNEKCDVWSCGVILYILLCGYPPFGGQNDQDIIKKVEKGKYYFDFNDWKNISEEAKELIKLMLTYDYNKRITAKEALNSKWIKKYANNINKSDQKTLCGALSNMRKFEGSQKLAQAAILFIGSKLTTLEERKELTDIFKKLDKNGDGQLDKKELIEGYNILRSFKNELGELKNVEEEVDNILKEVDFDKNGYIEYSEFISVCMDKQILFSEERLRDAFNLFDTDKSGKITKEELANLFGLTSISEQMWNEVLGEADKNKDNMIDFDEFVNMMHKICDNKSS
# Chain of Plasmodium falciparum protein kinase 6 (PK6, PF3D7_1337100) (Q8IDW1 1-305): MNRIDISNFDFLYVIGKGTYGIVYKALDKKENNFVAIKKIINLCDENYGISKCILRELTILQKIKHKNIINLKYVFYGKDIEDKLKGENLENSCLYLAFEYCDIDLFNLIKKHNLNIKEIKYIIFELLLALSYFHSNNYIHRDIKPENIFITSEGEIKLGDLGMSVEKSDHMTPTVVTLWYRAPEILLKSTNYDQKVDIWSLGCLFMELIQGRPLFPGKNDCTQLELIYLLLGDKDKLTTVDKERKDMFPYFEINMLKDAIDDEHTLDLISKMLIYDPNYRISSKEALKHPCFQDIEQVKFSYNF
# Chain of L-lactate dehydrogenase (Plasmodium falciparum (isolate CDC / Honduras)) (Q27743 whole entry, looked up): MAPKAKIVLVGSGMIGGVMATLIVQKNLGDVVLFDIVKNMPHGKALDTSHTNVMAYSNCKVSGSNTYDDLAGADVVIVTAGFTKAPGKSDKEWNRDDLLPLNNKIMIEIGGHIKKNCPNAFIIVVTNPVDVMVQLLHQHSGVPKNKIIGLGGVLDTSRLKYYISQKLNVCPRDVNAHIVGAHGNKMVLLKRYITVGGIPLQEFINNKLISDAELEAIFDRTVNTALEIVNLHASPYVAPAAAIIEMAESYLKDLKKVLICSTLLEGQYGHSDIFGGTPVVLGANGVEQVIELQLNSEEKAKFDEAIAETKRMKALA
SMILES,growth inhibition [1],inhibition [2],inhibition [3],growth inhibition [4],outcome [5],outcome [6],outcome [7],outcome [8]
O=C(O[C@@H]1CN[C@H](C#Cc2cc3ncnc(Nc4ccc5c(cnn5Cc5cccc(F)c5)c4)c3s2)C1)N1CCCC1,56% (active),9%,-3%,86% (active),inactive,inactive,inactive,inactive
O=C(Nc1cccc(CN2CCCN(Cc3ccc(O)cc3)CC2)c1)c1cccc(F)c1,4%,22%,-2%,92% (active),inactive,inactive,inactive,inactive
N#Cc1ccc(N(CCOC(=O)c2ccccc2)Cc2ccccc2C(F)(F)F)cc1C(F)(F)F,67% (active),6%,-1%,92% (active),inactive,inactive,inactive,inactive
O=C(Nc1ccc(N2CCCCC2)c(Cl)c1)c1ncn[nH]1,93% (active),-4%,-6%,93% (active),inactive,inactive,inactive,inactive
Cc1cc(C=C2SC(=Nc3ccccc3)N(C3CCCC3)C2=O)c(C)n1-c1ccc(Cl)cc1,70% (active),-8%,-1%,100% (active),inactive,inactive,inactive,inactive
COc1cccc(-c2nn(C)c3sc(C(=O)NCCN(C)Cc4ccccc4)cc23)c1,26%,21%,-3%,92% (active),inactive,inactive,inactive,inactive
COc1ccc(C(=O)[C@H]2C[C@@H]2CN(C)CCC(O)c2ccc(Cl)c(Cl)c2)cc1 (stereo not given in full),86% (active),24%,-8%,94% (active),inactive,inactive,inactive,inactive
O=C(/C=C/c1ccc(Cl)c(Cl)c1)NCCCCCCN1CCN(C(=O)Nc2ccc(C(F)(F)F)cc2)CC1,44%,42%,-1%,100% (active),inactive,inactive,inactive,inactive
O=C(NCCN1CCCCC1)c1ccc(CNC(=O)c2ccc(O)c(-c3ccc(Cl)c(Cl)c3)c2)cc1,68% (active),3%,-8%,93% (active),inactive,inactive,inactive,inactive
CN1CCN(c2ncnc3ccc(NC(=O)Nc4ccc(Cl)c(Cl)c4)cc23)CC1,89% (active),7%,-2%,100% (active),inactive,inactive,inactive,inactive
COc1cc2c(c(Cl)c1OC)CCN(Cc1ccccc1)CC2c1ccc(C(N)=O)cc1 (stereo not given),60% (active),7%,-5%,97% (active),inactive,inactive,inactive,inactive
Cc1cccc2[nH]c(-c3cccc(-c4cccc(NC(=O)C(C)CN5CCN(C)CC5)c4)c3)nc12 (stereo not given),99% (active),17%,1%,99% (active),inactive,inactive,inactive,inactive
CCN(CC(C)O)C(=O)c1ccc(-c2cccc(-c3nc4c(C)cccc4[nH]3)c2)cc1 (stereo not given),32%,28%,-2%,100% (active),inactive,inactive,inactive,inactive
O=C(Nc1cccc(C(F)(F)F)c1)c1ccc(S(=O)(=O)NCC2CCCN2CC2CCCCC2)cc1 (stereo not given),3%,14%,-5%,98% (active),inactive,inactive,inactive,inactive
O=C(O[C@H]1CN[C@H](C#Cc2cc3c(Nc4ccc(OCc5cccc(F)c5)c(Cl)c4)ncnc3s2)C1)N1CCCC1,67% (active),11%,-7%,99% (active),inactive,inactive,inactive,inactive
N#Cc1ccc(C=NNc2nc3ccccc3[nH]2)cc1,71% (active),-4%,3%,101% (active),inactive,inactive,inactive,inactive
Nc1nc(F)nc2nc[nH]c12,25%,78% (active),-2%,89% (active),inactive,inactive,inactive,inactive
O=C1NC(=S)NC1=CC=Cc1ccc([N+](=O)[O-])o1,30%,7%,2%,82% (active),inactive,inactive,inactive,inactive
COc1cccc(-c2cnc(-c3ccncc3)nc2C2CCN(Cc3ccc(NC(C)=O)cc3)CC2)c1,-3%,17%,0%,89% (active),inactive,inactive,inactive,inactive
Cc1cc(NCCc2ccccc2)nc(/N=C(\N)Nc2cccc(Cl)c2)n1,100% (active),24%,4%,101% (active),inactive,inactive,inactive,inactive
